From PubChem BioAssay
Most compounds without a hit are left out; they make up all but 19% or so of the library.
ASM inhibitor: inhibitors of human secretory acid sphingomyelinase; P17405; placental ASM, HMU-PC fluorogenic substrate, 60 min; Potency, µM (titrated, usually from 57.5 µM), actives largely listed as inhibitors; 340,000 tested, 0.006% active; AID 504937
Target sequence (P17405 47-631 limits assumed): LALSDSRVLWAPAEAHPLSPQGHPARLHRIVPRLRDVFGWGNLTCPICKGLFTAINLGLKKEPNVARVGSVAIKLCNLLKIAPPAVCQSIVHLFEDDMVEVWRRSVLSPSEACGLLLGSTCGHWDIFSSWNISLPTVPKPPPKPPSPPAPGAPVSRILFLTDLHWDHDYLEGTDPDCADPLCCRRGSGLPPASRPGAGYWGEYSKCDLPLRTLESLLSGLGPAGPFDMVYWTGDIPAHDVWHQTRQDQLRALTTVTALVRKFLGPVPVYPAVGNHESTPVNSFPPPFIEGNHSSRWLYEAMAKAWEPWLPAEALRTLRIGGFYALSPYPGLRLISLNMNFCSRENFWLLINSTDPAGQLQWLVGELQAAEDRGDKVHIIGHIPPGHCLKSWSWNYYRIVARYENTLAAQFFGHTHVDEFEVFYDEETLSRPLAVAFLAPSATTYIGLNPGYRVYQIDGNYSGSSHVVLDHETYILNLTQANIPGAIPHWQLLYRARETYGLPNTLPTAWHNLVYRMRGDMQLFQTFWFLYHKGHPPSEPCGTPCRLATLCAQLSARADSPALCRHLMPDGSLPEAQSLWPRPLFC
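Fluorogenic HMU-PC substrate (9 uM final) is turned over by placental ASM in 60 min at 37 C after a 10 min compound preincubation. Reaction ended by alkaline stop (pH 10), with fluorescence read at 386/447 nm.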
HepG2 tox: HepG2 cytotoxicity, counter-screen for TGF-b inhibitors. HepG2 CAGA-GFP viability, ATP luminescence, 18 h. Potency, µM (highest dose often 46.1 µM), most hits filed as cytotoxic. 410,000 tested, 0.76% active. AID 588856
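CellTiter-Glo luminescence gave cytotoxicity after 18 hours at 37 degrees C. The cells were HepG2 CAGA-GFP in 1% FBS DMEM, stimulated with 500 pg/mL TGF-beta after compound addition. %Activity was normalised to no-cell wells (complete cell-killing) and DMSO (no toxicity), and curves were fitted and classified.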
TDP1 cell noCPT: qHTS for Inhibitors of human tyrosyl-DNA phosphodiesterase 1 (TDP1): qHTS in cells in absence of CPT; DT40 Tdp1-/- hTDP1 cells, no CPT, ATP luminescence, 48 h; Potency, µM (top dose mostly 46.2 µM), usual class: inhibitors; 420,000 tested, 15% active; further: nearly all actives have a fitted effect of over 55% in size
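Growth of hTDP1-complemented DT40 Tdp1-knockout cells is measured by ATP luminescence after at least 48 hr compound exposure at 37 °C, with DMSO substituting for the 20 nM CPT used in the parallel screen.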
DT40 TDP1 CPT: DT40-hTDP1 cell growth loss with CPT; chicken DT40 Tdp1-/-;hTDP1 cells + 20 nM CPT, ATP luminescence, 48 h; 420,000 tested, 12% active; Potency, µM (doses to about 46.2 µM), actives largely listed as inhibitors; AID 686979; further: nearly all actives have a fitted effect of over 55% in size
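Chicken DT40 Tdp1-/- cells complemented with human TDP1, 400 cells/well, exposed to compounds plus 20 nM camptothecin for at least 48 h at 37 C; viability read as ATP content by CellTiter-Glo luminescence.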
IL1B secr inh: inhibitors of inflammasome signaling (IL-1 beta secretion). 360,000 tested, 4.7% active. AID 743279. THP-1 LPS/ATP IL-1B secretion, AlphaLISA, 16 h; active compounds read low. activity change, % at 57.5 µM; in the data active means activity change below about -50%; inconclusive means mostly about -30% to -49%
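THP-1 cells pretreated 1 hr with compounds (up to 57.5 uM final), then stimulated with LPS (250 ng/mL final) plus ATP (1.25 mM final); secreted IL-1B measured by AlphaLISA after 16 hr, decreased signal indicating inhibition.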
TGFb SMAD3 inh: inhibitors of TGF-b signaling; HepG2 CAGA-GFP TGF-b/SMAD3 reporter, GFP fluorescence, 18 h; TGF-beta stimulated, 500 pg/mL final; Potency, µM (doses to about 46.1 µM), usual class: inhibitors; 410,000 tested, 1.2% active; AID 588855; further: nearly all actives have a fitted effect of over 65% in size
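Read-out: total well GFP (ex488/em500-530) summed from mean per-cell fluorescence. Cells: HEPG2 CAGA-GFP, 1% FBS DMEM, 18 h at 37 degrees C with 500 pg/mL final TGF-beta. Unstimulated wells served as the full-inhibition control; stimulated DMSO wells = 0%.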
Of the large screens only hits and unclear results are named; the others gave an inactive call. Unless noted, the call rests on the fitted dose curve; in most records, active means well fitted curve in the direction sought with a large enough effect; inconclusive means small, poorly fitted or top-dose-only effect, or another doubt; inactive means no such curve, though single readings can be large; an effect the other way counts as inactive or inconclusive.

Cn1cc(CN2CCN(c3ccc(Cl)cn3)CC2)c(-c2ccccc2F)n1	TDP1 cell noCPT inconclusive, DT40 TDP1 CPT inconclusive, IL1B secr inh inconclusive, TGFb SMAD3 inh inconclusive
Cc1ccccc1NC(=O)Cn1c(=O)n(Cc2ccc3c(c2)OCO3)c(=O)c2ccccc21	TDP1 cell noCPT 16µM (no result: ASM inhibitor, IL1B secr inh)
CC1(NC(=O)c2cc(Cl)nc3ccccc23)CCS(=O)(=O)C1 (stereo unspecified)	none
Cc1cc(F)ccc1NC(=O)C1CCCN(c2nnc(-n3c(C)ccc3C)s2)C1 (stereo unspecified)	TDP1 cell noCPT 16µM, DT40 TDP1 CPT 21µM, TGFb SMAD3 inh inconclusive (no result: ASM inhibitor, IL1B secr inh)
COc1ccc(-c2sc(Nc3ccccc3)n[n+]2-c2ccc(F)cc2)c(OC)c1OC	TDP1 cell noCPT 13µM, DT40 TDP1 CPT inconclusive
CCN(CC)C(=O)Cn1c(=O)n(-c2ccc(Cl)cc2)c(=O)c2c3c(sc21)CCCCC3	TDP1 cell noCPT inconclusive, DT40 TDP1 CPT inconclusive (no result: ASM inhibitor, IL1B secr inh)
CC12CCC(C(=NO)C1=O)C2(C)C (stereo unspecified)	none
CCOc1ccc2cc(C(=O)NCc3ccccc3)c(=N)oc2c1	TDP1 cell noCPT inconclusive, DT40 TDP1 CPT inconclusive, IL1B secr inh -77
CCOC(=O)C1(C)CCCN1C(=O)c1c(F)cccc1F (stereo unspecified)	none (no result: ASM inhibitor)
CCCCNC(=O)[C@@H]1CC=C[C@@H]2CCN(Cc3ccc(OC)c(OC)c3)C(=O)[C@@H]21	TDP1 cell noCPT inconclusive, DT40 TDP1 CPT inconclusive (no result: ASM inhibitor, IL1B secr inh)
O=C(NC1CC(=O)N(c2ccc(F)cc2)C1)C(=O)c1c[nH]c2ccccc12 (stereo unspecified)	none
O=C(CCCn1c(SCc2ccccc2F)nc2ccccc2c1=O)NCC1CCCO1 (stereo unspecified)	TDP1 cell noCPT inconclusive
Cc1ccc(-c2cn3cccnc3n2)cc1NC(=O)Nc1ccc(F)cc1	none (no result: ASM inhibitor, TDP1 cell noCPT, DT40 TDP1 CPT, IL1B secr inh)
COc1ccc2nc(NC(=O)CSCc3c(C)noc3C)sc2c1	TDP1 cell noCPT inconclusive, DT40 TDP1 CPT inconclusive
CN(C)c1ccc(N=Nc2ccc(/C=C/c3ccnc4ccccc34)cc2)cc1	TDP1 cell noCPT 18µM, DT40 TDP1 CPT inconclusive (no result: ASM inhibitor, IL1B secr inh)
CCc1ccc(N/C(N)=N/c2nc(CSc3ncccn3)cc(=O)[nH]2)cc1	TDP1 cell noCPT 13µM, DT40 TDP1 CPT inconclusive
Cc1cccc(C)c1NC(=O)C1CCCN1S(=O)(=O)c1cccc2nsnc12 (stereo unspecified)	TDP1 cell noCPT inconclusive (no result: ASM inhibitor, IL1B secr inh)
O=C(c1cc(COc2cccc3cccnc23)on1)N1CCC[C@H]1CO	IL1B secr inh -64.0 (no result: ASM inhibitor)
CCn1c(CC(=O)Nc2ccc(F)cc2)nnc1SCC(=O)Nc1nncs1	none
Cc1noc(C)c1CSCC(=O)Nc1nc2c(F)cc(F)cc2s1	TDP1 cell noCPT 23µM, DT40 TDP1 CPT inconclusive
Cc1ccc(NC(=O)C2CCN(C(=O)c3ccccc3C)CC2)nc1	none
COc1ccc(C(CNC(=O)c2oc3c(Cl)cccc3c2C)N2CCCC2)cc1 (stereo unspecified)	TDP1 cell noCPT 23.1µM, DT40 TDP1 CPT 16.4µM, IL1B secr inh inconclusive
C#C[C@]1(O)CC[C@H]2[C@@H]3CCc4cc(OC)ccc4[C@H]3CC[C@@]21C	TDP1 cell noCPT 21µM, DT40 TDP1 CPT 0.24µM
O=C(Nc1cccnc1)Nc1cccc(F)c1	TDP1 cell noCPT 13µM
Cc1ccc(CNS(=O)(=O)c2ccc3c(c2)CC(C)N3C(=O)C2CCC2)cc1 (stereo unspecified)	TDP1 cell noCPT 21µM, DT40 TDP1 CPT inconclusive (no result: ASM inhibitor, IL1B secr inh)
CCOC(=O)C1=C(CSc2nc(-c3ccccc3)ccc2C#N)OC(N)=C(C#N)C1c1cccnc1 (stereo unspecified)	TDP1 cell noCPT 4.61µM, DT40 TDP1 CPT 2.91µM, TGFb SMAD3 inh inconclusive
O=C1c2ccccc2C2=Nc3ccccc3SC(c3ccc(Cl)cc3)C12 (stereo unspecified)	TDP1 cell noCPT inconclusive, DT40 TDP1 CPT inconclusive, TGFb SMAD3 inh inconclusive
O=C(OCc1c(Cl)nc2sccn12)c1cc2c(s1)CCCC2	TDP1 cell noCPT inconclusive, DT40 TDP1 CPT 14µM
Cc1cccc(NS(=O)(=O)c2ccc3c(c2)[C@H]2C=CC[C@H]2[C@@H](c2ccc(F)cc2)N3)c1	TDP1 cell noCPT 10µM, DT40 TDP1 CPT 10µM, TGFb SMAD3 inh inconclusive (no result: ASM inhibitor, IL1B secr inh)
Cc1ccc(C2C3=C(CCCC3=O)N=C3c4ccccc4C(=O)C32)cc1 (stereo unspecified)	TDP1 cell noCPT inconclusive, IL1B secr inh -67.6
CC(=O)N1CC=C2C(C#N)=C(N)C(C#N)(C#N)[C@H](c3ccoc3)[C@H]2C1	none
CC(C)Nc1ccc(C(CC(N)=O)NC(=O)Cc2ccc(Br)cc2)cc1[N+](=O)[O-] (stereo unspecified)	TDP1 cell noCPT 21µM, DT40 TDP1 CPT 13µM
CCN(Cc1ccccc1)C(=O)Cn1c(=O)n(-c2cccc(C)c2)c(=O)c2c1c1cc(OC)ccc1n2C	TDP1 cell noCPT 16.4µM, DT40 TDP1 CPT 11.6µM (no result: ASM inhibitor, IL1B secr inh)
COc1ccccc1/C=C(/C(=O)OCC(=O)Nc1ccccc1C(C)C)c1ccccc1	TDP1 cell noCPT 21µM, DT40 TDP1 CPT inconclusive, TGFb SMAD3 inh inconclusive
CCOc1ccc(NC(=O)c2ccc(F)c(S(=O)(=O)N3CCN(c4ccccn4)CC3)c2)cc1	TDP1 cell noCPT 16.4µM, DT40 TDP1 CPT inconclusive, TGFb SMAD3 inh inconclusive
Nc1c(C(=O)Nc2ccccc2)c2nc3ccccc3nc2n1CCCN1CCOCC1	HepG2 tox 14µM, TDP1 cell noCPT inconclusive, DT40 TDP1 CPT inconclusive, IL1B secr inh -78, TGFb SMAD3 inh inconclusive
Cc1cccc2sc(N(CCN(C)C)C(=O)c3ccc4c(c3)OCCO4)nc12	TDP1 cell noCPT inconclusive, DT40 TDP1 CPT inconclusive (no result: ASM inhibitor, IL1B secr inh)
O=C(CN1CCOCC1)Nc1ccc(-c2nc3ccccc3[nH]2)cc1	none
CCc1ccccc1NC(=O)CSc1nc2cc(C(=O)NCC3CCCO3)ccc2c(=O)n1CC1CCCO1 (stereo unspecified)	TDP1 cell noCPT inconclusive, DT40 TDP1 CPT inconclusive (no result: ASM inhibitor)
Cc1ccc(C)c(N2CCN(C(=O)CCc3nc(-c4ccccc4Br)no3)CC2)c1	TDP1 cell noCPT inconclusive, DT40 TDP1 CPT inconclusive, TGFb SMAD3 inh inconclusive
N#C/C(=C\C1=C(N2CCOCC2)C(=C\c2ccc(Cl)cc2)/CC1)C(=O)Nc1ccccc1F	TDP1 cell noCPT 11.6µM, DT40 TDP1 CPT 16.4µM
